tim10-1 inh = inhibits growth of tim10-1 mutant yeast. hit rate 2.2% among 330,000. AID 463190. inhibition, % at 20 µM. S. cerevisiae tim10-1 ts strain growth, BacTiter-Glo, 24 h;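 active means inhibition of at least 40%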;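 further: mutant grown at 25 °C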
NALP3 yeast inh = NALP3 inhibition in yeast; Yeast reconstituted NLRP3/ASC/caspase-1, beta-gal luminescence, 24 h; AID 2825; inhibition, % at 10 µM; hit rate 0.39% among 330,000;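 active means inhibition of 50% or more; inactive means inhibition below 50%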
PfHsp90 yeast 2 = inhibits growth of yeast expressing Plasmodium falciparum Hsp90; hit rate 0.32% among 310,000; S. cerevisiae expressing PfHsp90, BacTiter-Glo ATP, 48 h; yeast lacking PDR1 and PDR3 efflux regulators; inhibition, % at 9.4 µM;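 active means every replicate shows inhibition above about 80%, whatever the replicate mean, limit read from the data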
NALP1 inh = NALP1 inhibition. S. cerevisiae NALP1/ASC/caspase-1 growth, X-gal OD620, 72 h. inhibition, % at 10 µM. hit rate 0.61% among 280,000. AID 2071; in the data active means inhibition mostly above about 24%, no sharp cut-off; inactive means mostly below about 32%
tim23-1 inh = inhibits growth of tim23-1 mutant yeast | hit rate 1.3% among 330,000 | S. cerevisiae tim23-1 growth, BacTiter-Glo luminescence, 24 h | inhibition, % at 20 µM;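 active means growth inhibition of the mutant yeast at or above 50%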;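 further: temperature-sensitive mutant grown at 25 °C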
TIM10 inh = inhibits growth of TIM10 yeast strain; inhibition, % at 10 µM; hit rate 1.4% among 330,000; S. cerevisiae TIM10 strain growth, BacTiter-Glo luminescence, 24 h;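 active means inhibition of 40% or more at the single tested concentration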;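 further: wild-type TIM10 isogenic control strain grown at permissive 25 °C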
tim10-1 confirm = confirmation of tim10-1 mutant yeast growth inhibitors; AID 463213; shares compounds with tim10-1 inh; hit rate 56% among 7,400; S. cerevisiae tim10-1 ts strain growth, BacTiter-Glo, 24 h; inhibition, % at 20 µM;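 active means inhibition of yeast growth at or above a set limit in either of two repeat tests at 20 µM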;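 further: tim10-1 mutant grown at permissive 25 °C to find synthetic lethal compounds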
A number is an active result. Compounds with a hit are over-represented: about 4.1% of the library has one in this group of screens.

C(=N\NCc1ccccc1)/c1ccc2nccnc2c1 was read as tim10-1 inh inactive, NALP3 yeast inh inactive, NALP1 inh inactive, tim23-1 inh inactive and TIM10 inh inactive.
`CC1(C)CC(=O)C(N=Nc2cc(Cl)c(Cl)c(Cl)c2)=C(O)C1` gave tim10-1 inh inactive, NALP3 yeast inh inactive, PfHsp90 yeast 2 inactive, NALP1 inh inactive, tim23-1 inh inactive and TIM10 inh inactive.
Screening Cc1cc2cc(CCNC(=O)c3ccc(C)c([N+](=O)[O-])c3)c(=O)[nH]c2cc1C returned tim10-1 inh inactive, NALP3 yeast inh inactive, PfHsp90 yeast 2 inactive, NALP1 inh inactive, tim23-1 inh inactive and TIM10 inh inactive.
Cc1ccc(C(=O)N(Cc2sccc2C)C2CCS(=O)(=O)C2)cc1 (stereo not drawn) was read as tim10-1 inh inactive, NALP3 yeast inh inactive, PfHsp90 yeast 2 inactive, NALP1 inh inactive, tim23-1 inh inactive and TIM10 inh inactive.
For CCOc1ccc(C(=O)NCC(=O)OCCCC(=O)c2ccc(F)cc2)cc1OCC the results were tim10-1 inh inactive, NALP3 yeast inh inactive, PfHsp90 yeast 2 inactive, tim23-1 inh inactive and TIM10 inh inactive.
`O=C(NC(=S)NCc1ccc2c(c1)OCO2)c1ccccc1` gave tim10-1 inh 45, NALP3 yeast inh inactive, PfHsp90 yeast 2 inactive, NALP1 inh inactive, tim23-1 inh inactive, TIM10 inh inactive and tim10-1 confirm inactive.
CCN(CC)S(=O)(=O)c1ccc(N/N=C/c2cc(OC)c(OC)cc2OC)nc1 was read as tim10-1 inh inactive, NALP3 yeast inh inactive, PfHsp90 yeast 2 inactive, NALP1 inh inactive, tim23-1 inh inactive and TIM10 inh inactive.
Cc1ccc(-n2ncc3c(NCc4cccnc4)ncnc32)cc1C was read as tim10-1 inh 43, NALP3 yeast inh inactive, PfHsp90 yeast 2 inactive, NALP1 inh inactive, tim23-1 inh inactive, TIM10 inh inactive and tim10-1 confirm inactive.
`CC(CNC(=O)CCc1nnc(CCC2CCCCC2)o1)c1ccccc1` (stereo not drawn) gave tim10-1 inh inactive, NALP3 yeast inh inactive, PfHsp90 yeast 2 inactive, NALP1 inh inactive, tim23-1 inh inactive, TIM10 inh inactive and tim10-1 confirm 33.
`Cc1scc(C(=O)N/N=C/c2ccc([N+](=O)[O-])o2)c1C` gave tim10-1 inh 46, NALP3 yeast inh inactive, NALP1 inh inactive, tim23-1 inh inactive, TIM10 inh inactive and tim10-1 confirm inactive.
CCc1ccc(OCC2c3cc(OC)c(OC)cc3CCN2C(=S)NC)cc1 (stereo not drawn) was read as tim10-1 inh 48, NALP3 yeast inh inactive, PfHsp90 yeast 2 inactive, NALP1 inh inactive, tim23-1 inh inactive, TIM10 inh inactive and tim10-1 confirm inactive.
`Cc1cc(NCCC(C)C)n2nc(C)c(-c3ccccc3)c2n1` gave tim10-1 inh 44.7, NALP3 yeast inh inactive, PfHsp90 yeast 2 inactive, NALP1 inh inactive, tim23-1 inh inactive, TIM10 inh inactive and tim10-1 confirm inactive.
`Cc1ccc(NC(=O)CC(=O)Nc2ccc(C)cc2C)c(C)c1` gave tim10-1 inh inactive, NALP3 yeast inh inactive, PfHsp90 yeast 2 inactive, NALP1 inh inactive, tim23-1 inh inactive and TIM10 inh inactive.
Cc1c(-c2ccc(OCc3ccccc3)cc2)nc2ccccc2c1C(=O)O was read as tim10-1 inh inactive, NALP3 yeast inh inactive, PfHsp90 yeast 2 inactive, NALP1 inh inactive, tim23-1 inh inactive and TIM10 inh inactive.
`O=C(OCCc1ccccn1)c1cccc([N+](=O)[O-])c1` gave PfHsp90 yeast 2 inactive.
For Cc1ccc(C(=O)O/N=C(\N)c2ccccn2)c(C)c1 the results were tim10-1 inh 54, NALP3 yeast inh inactive, PfHsp90 yeast 2 inactive, NALP1 inh inactive, tim23-1 inh inactive, TIM10 inh inactive and tim10-1 confirm 63.
Cc1ccc(F)cc1NC(=S)NCCc1ccccc1 was read as tim10-1 inh 44.7, NALP3 yeast inh inactive, PfHsp90 yeast 2 inactive, tim23-1 inh inactive, TIM10 inh inactive and tim10-1 confirm inactive.
Screening CCc1nn(-c2ccccc2)c(N)c1C#N returned tim10-1 inh inactive, NALP3 yeast inh inactive, PfHsp90 yeast 2 inactive, NALP1 inh inactive, tim23-1 inh inactive and TIM10 inh inactive.
`COc1ccc(N2Cc3ccccc3C2=O)cc1` gave tim10-1 inh inactive, NALP3 yeast inh inactive, PfHsp90 yeast 2 inactive, NALP1 inh inactive, tim23-1 inh inactive and TIM10 inh inactive.
For O=C(NCCOc1ccccc1F)C1CC(=O)N(c2ccc3c(c2)OCCO3)C1 (stereo not drawn) the results were tim10-1 inh inactive, NALP3 yeast inh inactive, PfHsp90 yeast 2 inactive, tim23-1 inh inactive and TIM10 inh inactive.
For O=C(O)/C=C/C(=O)c1ccc2c(c1)CCc1ccccc1-2 the results were tim10-1 inh 58, NALP3 yeast inh inactive, PfHsp90 yeast 2 96, tim23-1 inh inactive, TIM10 inh inactive and tim10-1 confirm 54.
O=S(=O)(N1CCCCC1)N1CCN(CC(O)COc2ccc3cc(Br)ccc3c2)CC1 (stereo not drawn) was read as tim10-1 inh 45, NALP3 yeast inh inactive, NALP1 inh inactive, tim23-1 inh inactive, TIM10 inh inactive and tim10-1 confirm inactive.
Cc1nc(CN2CCN(S(=O)(=O)c3c(Cl)cc(Br)cc3Cl)CC2)cs1 was read as tim10-1 inh 49, NALP3 yeast inh inactive, tim23-1 inh inactive, TIM10 inh inactive and tim10-1 confirm 44.
COc1ccc(S(=O)(=O)N(C)CC(=O)NCc2ccco2)cc1OC was read as tim10-1 inh inactive, NALP3 yeast inh inactive, PfHsp90 yeast 2 inactive, NALP1 inh inactive, tim23-1 inh inactive and TIM10 inh inactive.
For O=C(NN=C1CCCC1)c1cccs1 the results were tim10-1 inh inactive, NALP3 yeast inh inactive, PfHsp90 yeast 2 inactive, NALP1 inh inactive, tim23-1 inh inactive and TIM10 inh inactive.
Screening Cc1nc2ccccc2c2oc(C(=O)NCC3COc4ccccc4O3)cc12 (stereo not drawn) returned tim10-1 inh 41, NALP3 yeast inh inactive, NALP1 inh inactive, tim23-1 inh inactive, TIM10 inh inactive and tim10-1 confirm inactive.
Screening CCCc1cc(=O)[nH]c(SCC(=O)N2c3ccccc3NC(=O)C2(C)C)n1 returned tim10-1 inh inactive, NALP3 yeast inh inactive, tim23-1 inh inactive and TIM10 inh inactive.
For O=C(CC1CS(=O)(=O)CC1CC(=O)Oc1ccccc1F)Oc1ccccc1F (stereo not drawn) the results were tim10-1 inh 44.2, NALP3 yeast inh inactive, PfHsp90 yeast 2 inactive, NALP1 inh inactive, tim23-1 inh inactive, TIM10 inh inactive and tim10-1 confirm inactive.

Screens: PubChem, several laboratories
